CBX7 inh = CBX7 chromodomain binding inhibitors, primary screen, biochemical, AlphaScreen. AlphaScreen His6-CBX7 / biotin-H3K27me3 peptide binding; stronger effect = lower value. normalised signal (fraction of DMSO) (no concentration beside the values). 1.1% of 66,000 active; in the data active = normalised signal below about 0.5
Target sequence (O95931 whole entry, looked up): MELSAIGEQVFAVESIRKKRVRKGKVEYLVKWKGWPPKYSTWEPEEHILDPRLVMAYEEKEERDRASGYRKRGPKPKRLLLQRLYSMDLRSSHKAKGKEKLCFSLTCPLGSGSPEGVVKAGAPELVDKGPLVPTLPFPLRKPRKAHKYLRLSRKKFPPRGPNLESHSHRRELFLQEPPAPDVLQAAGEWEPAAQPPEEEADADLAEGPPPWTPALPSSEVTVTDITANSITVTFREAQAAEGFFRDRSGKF
* = called active by the depositor; ! = not confirmed by another sample. The sample as a whole holds a higher share of hits than the screen did.

SMILES	CBX7 inh
CC(C)OCCCNC(=O)c1cc(-c2ccncc2)nc2ccccc12	1
COc1ccccc1Nc1cc(C)nc2c(C)cccc12	1.07
CCOc1ccc(-n2c(-c3ccc(OC)cc3)cc3c2CC(C)(C)CC3=O)cc1	0.398*
COc1ccc(Nc2ncc(C(=O)Nc3cc(C)on3)c3ccccc23)cc1	1.05
CCC(=O)N1CCc2cc(S(=O)(=O)Nc3ccc(C)cc3)ccc21	1.04
OC(c1ccccc1)(c1ccccc1)C1CCN(c2ccc3nnc(-c4ccccc4)n3n2)CC1	0.839
O=C(Nc1nnc(-c2ccc(F)cc2)o1)c1ccc(S(=O)(=O)N2CCCC2)cc1	0.0134*
O=C(Nc1ccccc1C(=O)Nc1ccc(F)cc1)c1cccc(S(=O)(=O)N2CCCCC2)c1	0.805
CCC1CCCCN1S(=O)(=O)c1ccc(C(=O)Nc2nnc(C3CC3)o2)cc1 (stereo not drawn)	0.746
COC(=O)CNc1c(-c2ccccn2)nc2ccc(Br)cn12	0.0635*
Cc1ccc2[nH]c3c(c2c1)CCCC3NCCCO (stereo not drawn)	1.01
c1ccc(CNC2CCCc3c2[nH]c2ccc(-c4ccccc4)cc32)cc1 (stereo not drawn)	0.669
COC(CNC(=O)CCN1N=C(c2ccccc2)CCC1=O)OC	1.08
COc1ccc(NCC(O)Cn2c(C)c(C)c3ccccc32)cc1 (stereo not drawn)	0.558
CN(c1ccccc1)S(=O)(=O)c1ccc(C(=O)Nc2nnc(C3CC3)o2)cc1	0.55
Cc1ccc2cc(CCN3C(=O)c4ccccc4C3=O)c(=O)[nH]c2c1	1.07
COc1ccc2c(c1)c(CC(=O)Nc1ccccn1)c(C)n2C(=O)c1ccc(Cl)cc1	0.414*
CCOC(=O)Cn1c(=O)c(-c2cc(Br)ccc2NC)nc2cc3ccccc3cc21	0.836
Cc1ccc(CCNC(=O)C(NS(=O)(=O)c2ccc3c(c2)CCC(=O)N3)c2ccccc2)cc1 (stereo not drawn)	0.961
Cc1cccc(C(=O)Nc2c(C(=O)N3CCCC3)cnn2-c2ccccc2)c1	1.04
COc1ccc(Nc2nc(C)nc3sc(C)c(C)c23)cc1Cl	0.811
O=C1c2[nH]nc(-c3ccccc3)c2C(c2ccccc2)N1c1ccccc1 (stereo not drawn)	1
Cc1cc(N2CCCCC2)nc2ccc(NC(=O)CCC(=O)N3CCCC(C)C3)cc12 (stereo not drawn)	0.477*
CCC(C)Sc1oc(-c2ccc(F)cc2)nc1S(=O)(=O)c1ccccc1 (stereo not drawn)	0.975
COCCN(CCOC)S(=O)(=O)c1ccc(C(=O)Nc2nnc(C)o2)cc1	0.0057*
SMILES	CBX7 inh
CCCn1cnc2cc(NCc3ccc(OCC)cc3)ccc21	0.445*
COc1c(Cl)ccc(Cl)c1C(=O)Nc1ccccc1F	1.08
Cc1cccc(-c2noc(-c3ccc(Cl)c(Cl)c3)n2)c1	1.18
Cc1ccc(-c2nc(C(=O)NC3CCCc4ccccc43)c(C)o2)cc1 (stereo not drawn)	0.93
Cc1ccc(-c2ccc(CCC(=O)O)n2-c2ccc(F)cc2)cc1	1.05
COc1ccc(-c2nnc(SCC(=O)NCc3ccccc3)n2-c2ccccc2)cc1OC	1.08
Cc1c(Cl)cccc1Nc1nc(-c2cccs2)cs1	0.838
CCOC(=O)c1ccc(NC(=O)c2cc3c(n(-c4ccc(OC)cc4)c2=O)CC(C)(C)CC3=O)cc1	1.11
Cc1nc2sccn2c1-c1csc(Nc2cccc(O)c2)n1	0.271*!
CCCCN(CCCC)S(=O)(=O)c1ccc(C(=O)Nc2nnc(COC)o2)cc1	0.156*
COc1ccc(S(=O)(=O)NCCc2c(C)[nH]c3c(Cl)cccc23)c2ccccc12	0.825
COc1ccc(Cn2c(-c3ccc(C)cc3)cc3c2CC(C)(C)CC3=O)cc1	0.795
COc1cc(C(=O)NCc2nnc(SCC(=O)Nc3cc(C)on3)o2)cc(OC)c1OC	0.0511*
Cc1cccc(NC(=O)CSc2nnc(CNC(=O)c3c(F)cccc3Cl)o2)c1	1.08
Cc1nc2sccn2c1-c1csc(Nc2ccccc2)n1	0.741
COc1cc(OC)cc(-c2nc(-c3ccccc3)c(-c3ccc(Cl)cc3)[nH]2)c1	0.556
Cc1oc(-c2ccc(Cl)cc2)nc1CN1CCC(C(=O)NC2CCCc3ccccc32)CC1 (stereo not drawn)	1.06
Cc1ccc(CNc2ccc3c(c2)ncn3C)cc1	0.651
CCN1CCN(c2oc(COc3ccccc3)nc2C#N)CC1	0.954
CCC(C)NC(=O)CC(C(=O)N1CCc2ccccc21)n1ccnc1 (stereo not drawn)	1
O=S(=O)(CC(O)COc1ccccc1)c1ccccn1 (stereo not drawn)	0.899
Cc1cc(N2CCC(C)CC2)nc2ccc(NC(=O)c3cccc(F)c3)cc12	0.8
COc1ccc(CNC(=O)c2ccc(CNc3c(N4CCOCC4)c(=O)c3=O)cc2)cc1	1.35
CCCC(=O)NC(c1cccs1)c1cc(Cl)c2cccnc2c1O (stereo not drawn)	0.27*
Cc1ccccc1Cn1c(SCc2ccccc2F)nc2ccncc21	0.983
SMILES	CBX7 inh
c1cc2c(cc1Nc1nc3nonc3nc1Nc1ccc3c(c1)OCO3)OCO2	0.37*
CCC(CC)NC(=O)c1c(-c2ccccc2Cl)noc1C	1.02
COc1ccccc1Nc1nc(-c2c(C)nc3ccccn23)cs1	0.96
CCOC(=O)c1cc(-c2ccccc2)n(-c2cccc(C(=O)NCCc3ccccc3)c2)c1C	0.846
CCOc1ccc(-c2nnc(Nc3ccc(F)cc3)c3ccccc23)cc1	1.01
CCN(CCCNC(=O)c1cn(CC(C)C)c(=O)c2cc(OC)c(OC)cc12)c1cccc(C)c1	0.87
COc1cccc(C(=O)Nc2c3c(nn2-c2ccc(Cl)cc2)CSC3)c1OC	1.24
Cc1ccc(S(=O)(=O)NCC(NC(c2ccccc2)c2ccccc2)c2ccccc2)cc1 (stereo not drawn)	0.836
CCCCn1cnc2cc(NCc3ccc(Cl)cc3)ccc21	0.223*
O=c1cc(Cc2nnc(SCc3ccc(Cl)cc3)n2-c2ccc(F)cc2)[nH]c(=O)[nH]1	1.02
Cc1ccc(C)c(-c2csc(Nc3ccc(C)c(Cl)c3)n2)c1	0.374*!
COc1cc(S(=O)(=O)NCCc2c(C)[nH]c3ccc(Br)cc23)c(C)cc1C	0.587
COc1ccc(-c2nc(-c3ccccc3)c(-c3ccccc3)[nH]2)cc1O	0.921
Cc1c(C)n(CC(O)CNCc2ccccc2)c2ccccc12 (stereo not drawn)	0.819
CCCCCc1ccc(-c2ccc(C(=O)Nc3cc(Cl)ccc3C)cc2)nc1	1.06
CCc1ccc(CNc2ccc3c(c2)ncn3C)cc1	0.532
O=C(Nc1ccc(Cl)cc1F)C1CCCN(S(=O)(=O)c2cccc3cccnc23)C1 (stereo not drawn)	1.02
CC1CCCCC1NC(=O)C1c2cccn2CC(=O)N1c1cccc(F)c1 (stereo not drawn)	1.12
O=C(CN1CCOCC1)Nc1c2c(nc3c1CCC3)CCCC2	0.681
COc1ccc(C(=O)Nc2c(-c3ccccc3)nc3ccccn23)cc1OC	0.991
CC(=O)N1CCc2cc(S(=O)(=O)N3CCCC(C)C3)ccc21 (stereo not drawn)	1.09
O=C(NC1CCCCCCC1)C1c2ccccc2C(=O)N1Cc1ccccc1Cl (stereo not drawn)	0.811
